# Data published in the supplement of paper PMC6607015.
# Structures can show the parent of a compound that is named as a salt.
# How the values were obtained:
# Conditions in all cases: compound concentration in added solution (µM; 5 µl added to 20 µl cells): 10; 18 h
# A431 [1] = assay: LBPA endosome anti-LBPA integrated intensity (sum per cell), Z-score; higher = more LBPA staining
# Method in brief: (§1)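 Four 20× images per well were taken of HeLa MZ or A431 cells that had been seeded at 3,500 per well in 20 µl onto 5 µl of 10 µM compound solution in duplicate 384-well imaging plates. Before imaging, cells were incubated 18 h, fixed in 4% PFA and stained with 6C4 anti-LBPA antibody, filipin, propidium iodide and CellTracker green. Values are Z-scores normalised in AcuityXpress from MetaXpress-derived per-cell integrated LBPA or filipin intensity, either whole-cell or within LBPA endosomes.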
# HeLa MZ [2] = assay: as above
# Method in brief: as §1
# A431 [3] = assay: whole-cell filipin (free cholesterol) integrated intensity, Z-score; higher = more cholesterol staining
# Method in brief: as §1
# HeLa MZ [4] = assay: as above
# Method in brief: as §1
# A431 [5] = assay: filipin (cholesterol) integrated intensity within LBPA endosomes, Z-score; higher = more cholesterol in LBPA endosomes
# Method in brief: as §1
# HeLa MZ [6] = assay: as above
# Method in brief: as §1
structure (smiles),measurement,setting,value
C#C[C@]1(O)CC[C@H]2[C@@H]3CCC4=CC(=O)CC[C@]4(C)[C@H]3CC[C@@]21C [Ethisterone],LBPA endosome anti-LBPA integrated intensity (z-score),A431 [1],-0.369
same,LBPA endosome anti-LBPA integrated intensity (z-score),HeLa MZ [2],-0.214
same,whole-cell filipin (z-score),A431 [3],-0.635
same,whole-cell filipin (z-score),HeLa MZ [4],-1.08
same,filipin (z-score),A431 [5],-0.449
same,filipin (z-score),HeLa MZ [6],-0.685
C[C@@H]1CC[C@H]2[C@@H](C)C(=O)O[C@@H]3O[C@@]4(C)CC[C@@H]1[C@]32OO4 [Artemisinin],LBPA endosome anti-LBPA integrated intensity (z-score),A431 [1],-0.479
same,LBPA endosome anti-LBPA integrated intensity (z-score),HeLa MZ [2],0.63
same,whole-cell filipin (z-score),A431 [3],-0.6
same,whole-cell filipin (z-score),HeLa MZ [4],0.161
same,filipin (z-score),A431 [5],-0.503
same,filipin (z-score),HeLa MZ [6],-0.315
C#CCN(C)[C@H](C)Cc1ccccc1 [Selegiline hydrochloride],LBPA endosome anti-LBPA integrated intensity (z-score),A431 [1],-0.688
same,LBPA endosome anti-LBPA integrated intensity (z-score),HeLa MZ [2],-1.62
same,whole-cell filipin (z-score),A431 [3],-0.708
same,whole-cell filipin (z-score),HeLa MZ [4],-0.332
same,filipin (z-score),A431 [5],-0.535
same,filipin (z-score),HeLa MZ [6],-0.657
O=C(O)CCCc1ccc(N(CCCl)CCCl)cc1 [Chlorambucil],LBPA endosome anti-LBPA integrated intensity (z-score),A431 [1],-0.184
same,LBPA endosome anti-LBPA integrated intensity (z-score),HeLa MZ [2],1.86
same,whole-cell filipin (z-score),A431 [3],1.33
same,whole-cell filipin (z-score),HeLa MZ [4],2.72
same,filipin (z-score),A431 [5],-0.393
same,filipin (z-score),HeLa MZ [6],-0.471
C[N+]1(C)CCOC(O)(c2ccc(-c3ccc(C4(O)C[N+](C)(C)CCO4)cc3)cc2)C1 (stereo not drawn) [Hemicholinium bromide],LBPA endosome anti-LBPA integrated intensity (z-score),A431 [1],-0.629
same,LBPA endosome anti-LBPA integrated intensity (z-score),HeLa MZ [2],-1.27
same,whole-cell filipin (z-score),A431 [3],-0.551
same,whole-cell filipin (z-score),HeLa MZ [4],-0.638
same,filipin (z-score),A431 [5],-0.55
same,filipin (z-score),HeLa MZ [6],-0.667
c1ccc2nc(N3CCNCC3)ccc2c1 [Quipazine dimaleate salt],LBPA endosome anti-LBPA integrated intensity (z-score),A431 [1],-0.64
same,LBPA endosome anti-LBPA integrated intensity (z-score),HeLa MZ [2],0.00535
same,whole-cell filipin (z-score),A431 [3],-0.594
same,whole-cell filipin (z-score),HeLa MZ [4],-0.241
same,filipin (z-score),A431 [5],-0.575
same,filipin (z-score),HeLa MZ [6],-0.45
NC(=O)CN1CCCC1=O [Piracetam],LBPA endosome anti-LBPA integrated intensity (z-score),A431 [1],-0.558
same,LBPA endosome anti-LBPA integrated intensity (z-score),HeLa MZ [2],-0.0728
same,whole-cell filipin (z-score),A431 [3],-0.653
same,whole-cell filipin (z-score),HeLa MZ [4],-0.301
same,filipin (z-score),A431 [5],-0.56
same,filipin (z-score),HeLa MZ [6],-0.514
CN1CCN(C(=O)OC2c3nccnc3C(=O)N2c2ccc(Cl)cn2)CC1 (stereo not drawn) [Zopiclone],LBPA endosome anti-LBPA integrated intensity (z-score),A431 [1],-0.313
same,LBPA endosome anti-LBPA integrated intensity (z-score),HeLa MZ [2],-0.4
same,whole-cell filipin (z-score),A431 [3],-0.601
same,whole-cell filipin (z-score),HeLa MZ [4],-0.164
same,filipin (z-score),A431 [5],-0.406
same,filipin (z-score),HeLa MZ [6],-0.296
COc1ccc(OC)c(C(O)C(C)N)c1 (stereo not drawn) [Methoxamine hydrochloride],LBPA endosome anti-LBPA integrated intensity (z-score),A431 [1],-0.442
same,LBPA endosome anti-LBPA integrated intensity (z-score),HeLa MZ [2],0.415
same,whole-cell filipin (z-score),A431 [3],-0.614
same,whole-cell filipin (z-score),HeLa MZ [4],-0.834
same,filipin (z-score),A431 [5],-0.515
same,filipin (z-score),HeLa MZ [6],-0.513
CO[C@]12C[C@@H](COC(=O)c3cncc(Br)c3)CN(C)[C@@H]1Cc1cn(C)c3cccc2c13 [Nicergoline],LBPA endosome anti-LBPA integrated intensity (z-score),A431 [1],3.54
same,LBPA endosome anti-LBPA integrated intensity (z-score),HeLa MZ [2],1.32
same,whole-cell filipin (z-score),A431 [3],3.37
same,whole-cell filipin (z-score),HeLa MZ [4],-0.0724
same,filipin (z-score),A431 [5],3.09
same,filipin (z-score),HeLa MZ [6],0.446
O=[N+]([O-])O[C@@H]1CO[C@H]2[C@@H]1OC[C@@H]2O [Isosorbide mononitrate],LBPA endosome anti-LBPA integrated intensity (z-score),A431 [1],-0.416
same,LBPA endosome anti-LBPA integrated intensity (z-score),HeLa MZ [2],-0.118
same,whole-cell filipin (z-score),A431 [3],0.0855
same,whole-cell filipin (z-score),HeLa MZ [4],-0.408
same,filipin (z-score),A431 [5],-0.35
same,filipin (z-score),HeLa MZ [6],-0.464
"CC(=O)OCC1=C(C(=O)O)N2C(=O)[C@@H](N)[C@H]2SC1 [Cephalosporanic acid, 7-amino]",LBPA endosome anti-LBPA integrated intensity (z-score),A431 [1],-0.605
same,LBPA endosome anti-LBPA integrated intensity (z-score),HeLa MZ [2],-1.08
same,whole-cell filipin (z-score),A431 [3],-0.806
same,whole-cell filipin (z-score),HeLa MZ [4],-0.877
same,filipin (z-score),A431 [5],-0.581
same,filipin (z-score),HeLa MZ [6],-0.604
CCC(=O)O[C@H]1CC[C@H]2[C@@H]3CCC4=CC(=O)CC[C@]4(C)[C@H]3CC[C@]12C [Testosterone propionate],LBPA endosome anti-LBPA integrated intensity (z-score),A431 [1],-0.618
same,LBPA endosome anti-LBPA integrated intensity (z-score),HeLa MZ [2],-0.712
same,whole-cell filipin (z-score),A431 [3],-0.907
same,whole-cell filipin (z-score),HeLa MZ [4],-0.813
same,filipin (z-score),A431 [5],-0.502
same,filipin (z-score),HeLa MZ [6],-0.546
C=C1[C@@H]2CC[C@H]3[C@]4(C)C[C@H](O[C@@H]5O[C@H](CO)[C@@H](OS(=O)(=O)O)[C@H](OS(=O)(=O)O)[C@H]5OC(=O)CC(C)C)C[C@@H](C(=O)O)[C@H]4CC[C@]3(C2)[C@@H]1O [Atractyloside potassium salt],LBPA endosome anti-LBPA integrated intensity (z-score),A431 [1],-0.439
same,LBPA endosome anti-LBPA integrated intensity (z-score),HeLa MZ [2],-0.0672
same,whole-cell filipin (z-score),A431 [3],-0.293
same,whole-cell filipin (z-score),HeLa MZ [4],-0.252
same,filipin (z-score),A431 [5],-0.383
same,filipin (z-score),HeLa MZ [6],-0.47
CC(C)c1cccc(C(C)C)c1O [Propofol],LBPA endosome anti-LBPA integrated intensity (z-score),A431 [1],-0.483
same,LBPA endosome anti-LBPA integrated intensity (z-score),HeLa MZ [2],-0.0677
same,whole-cell filipin (z-score),A431 [3],-0.406
same,whole-cell filipin (z-score),HeLa MZ [4],-0.391
same,filipin (z-score),A431 [5],-0.506
same,filipin (z-score),HeLa MZ [6],-0.548
C=CCC1(CC(C)C)C(=O)NC(=O)NC1=O [Butalbital],LBPA endosome anti-LBPA integrated intensity (z-score),A431 [1],-0.477
same,LBPA endosome anti-LBPA integrated intensity (z-score),HeLa MZ [2],-0.493
same,whole-cell filipin (z-score),A431 [3],-0.608
same,whole-cell filipin (z-score),HeLa MZ [4],-0.648
same,filipin (z-score),A431 [5],-0.55
same,filipin (z-score),HeLa MZ [6],-0.51
CC(NC(C)(C)C)C(=O)c1cccc(Cl)c1 (stereo not drawn) [Bupropion hydrochloride],LBPA endosome anti-LBPA integrated intensity (z-score),A431 [1],-0.577
same,LBPA endosome anti-LBPA integrated intensity (z-score),HeLa MZ [2],-0.652
same,whole-cell filipin (z-score),A431 [3],-0.448
same,whole-cell filipin (z-score),HeLa MZ [4],-0.134
same,filipin (z-score),A431 [5],-0.453
same,filipin (z-score),HeLa MZ [6],-0.438
CC(Cc1ccccc1)NCCC(c1ccccc1)c1ccccc1 (stereo not drawn) [Prenylamine lactate],LBPA endosome anti-LBPA integrated intensity (z-score),HeLa MZ [2],1.19
same,whole-cell filipin (z-score),HeLa MZ [4],1.27
same,filipin (z-score),HeLa MZ [6],2.44
CNC(C)(C)Cc1ccccc1 [Mephentermine hemisulfate],LBPA endosome anti-LBPA integrated intensity (z-score),A431 [1],-0.473
same,LBPA endosome anti-LBPA integrated intensity (z-score),HeLa MZ [2],-0.965
same,whole-cell filipin (z-score),A431 [3],-0.48
same,whole-cell filipin (z-score),HeLa MZ [4],-0.125
same,filipin (z-score),A431 [5],-0.471
same,filipin (z-score),HeLa MZ [6],-0.403
C[C@]12CC[C@@H](O)C[C@H]1CC[C@@H]1[C@@H]2CC[C@]2(C)C(=O)CC[C@@H]12 [3-alpha-Hydroxy-5-beta-androstan-17-one],LBPA endosome anti-LBPA integrated intensity (z-score),A431 [1],-0.153
same,LBPA endosome anti-LBPA integrated intensity (z-score),HeLa MZ [2],1.16
same,whole-cell filipin (z-score),A431 [3],0.209
same,whole-cell filipin (z-score),HeLa MZ [4],0.519
same,filipin (z-score),A431 [5],-0.175
same,filipin (z-score),HeLa MZ [6],-0.161
C[C@]12Cc3c[nH]nc3C[C@@H]1CC[C@@H]1[C@@H]2CC[C@@]2(C)[C@H]1CC[C@]2(C)O [Stanozolol],LBPA endosome anti-LBPA integrated intensity (z-score),A431 [1],0.154
same,LBPA endosome anti-LBPA integrated intensity (z-score),HeLa MZ [2],1.15
same,whole-cell filipin (z-score),A431 [3],0.353
same,whole-cell filipin (z-score),HeLa MZ [4],-0.167
same,filipin (z-score),A431 [5],0.0473
same,filipin (z-score),HeLa MZ [6],-0.12
Oc1cc(Cl)ccc1Oc1ccc(Cl)cc1Cl [Triclosan],LBPA endosome anti-LBPA integrated intensity (z-score),A431 [1],-0.463
same,LBPA endosome anti-LBPA integrated intensity (z-score),HeLa MZ [2],0.177
same,whole-cell filipin (z-score),A431 [3],-0.0345
same,whole-cell filipin (z-score),HeLa MZ [4],3.99
same,filipin (z-score),A431 [5],-0.336
same,filipin (z-score),HeLa MZ [6],-0.129
N[C@@H]1C[C@H]1c1ccccc1 [Tranylcypromine hydrochloride],LBPA endosome anti-LBPA integrated intensity (z-score),A431 [1],-0.505
same,LBPA endosome anti-LBPA integrated intensity (z-score),HeLa MZ [2],-0.919
same,whole-cell filipin (z-score),A431 [3],-0.309
same,whole-cell filipin (z-score),HeLa MZ [4],-0.693
same,filipin (z-score),A431 [5],-0.48
same,filipin (z-score),HeLa MZ [6],-0.53
COc1ccc(CN2CCNCC2)c(OC)c1OC [Trimetazidine dihydrochloride],LBPA endosome anti-LBPA integrated intensity (z-score),A431 [1],-0.479
same,LBPA endosome anti-LBPA integrated intensity (z-score),HeLa MZ [2],0.3
same,whole-cell filipin (z-score),A431 [3],-0.53
same,whole-cell filipin (z-score),HeLa MZ [4],-0.184
same,filipin (z-score),A431 [5],-0.484
same,filipin (z-score),HeLa MZ [6],-0.365
CC(=O)O[C@H]1CC[C@@]2(C)C(=CC[C@@H]3[C@@H]2CC[C@]2(C)C(=O)CC[C@@H]32)C1 [Dehydroisoandosterone 3-acetate],LBPA endosome anti-LBPA integrated intensity (z-score),A431 [1],-0.242
same,LBPA endosome anti-LBPA integrated intensity (z-score),HeLa MZ [2],-0.00203
same,whole-cell filipin (z-score),A431 [3],0.0526
same,whole-cell filipin (z-score),HeLa MZ [4],0.0333
same,filipin (z-score),A431 [5],-0.136
same,filipin (z-score),HeLa MZ [6],-0.214
CCC1(c2cccc(O)c2)CCCCN(C)C1 (stereo not drawn) [Meptazinol hydrochloride],LBPA endosome anti-LBPA integrated intensity (z-score),A431 [1],-0.527
same,LBPA endosome anti-LBPA integrated intensity (z-score),HeLa MZ [2],-0.173
same,whole-cell filipin (z-score),A431 [3],0.166
same,whole-cell filipin (z-score),HeLa MZ [4],-0.306
same,filipin (z-score),A431 [5],-0.402
same,filipin (z-score),HeLa MZ [6],-0.0124
